Results: PubChem BioAssay (NCI)
Compounds without any hit were thinned out: in the full panel of roughly 83,000, 20% have a hit.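 Assay: single dose, 48 h. Readout: percent growth (0 = no net growth; negative = cell death). Active: <10.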 Unmarked numbers belong to inactive results. Active and inactive are the calls of the source.

What was measured:
Assay in all cases: NCI-60 one-dose screen, 48 h (100 = growth as untreated, 0 = no growth, -100 = all killed)
Details in all cases: 10 µM unless noted
SR leukemia = test system: SR leukemia
RPMI-8226 leukemia = test system: RPMI-8226 leukemia
OVCAR-8 ovarian = test system: OVCAR-8 ovarian
OVCAR-5 ovarian = test system: OVCAR-5 ovarian
OVCAR-4 ovarian = test system: OVCAR-4 ovarian
SK-OV-3 ovarian = test system: SK-OV-3 ovarian
IGROV1 ovarian = test system: IGROV1 ovarian
OVCAR-3 ovarian = test system: OVCAR-3 ovarian
NCI/ADR-RES ovarian = test system: NCI/ADR-RES ovarian
HS 578T breast = test system: HS 578T breast

Structure (SMILES)	growth (SR leukemia)	growth (RPMI-8226 leukemia)	growth (OVCAR-8 ovarian)	growth (OVCAR-5 ovarian)	growth (OVCAR-4 ovarian)	growth (SK-OV-3 ovarian)	growth (IGROV1 ovarian)	growth (OVCAR-3 ovarian)	growth (NCI/ADR-RES ovarian)	growth (HS 578T breast)
CN(C)c1ccc(/C=C/c2c(F)cccc2F)cc1	93.7%	95.8%	99.7%	104%	90.3%	89.3%	59.7%	98%	92.6%	–
CCCCCCNc1cc(C)nc2ccc(OC)cc12	23.2%	34.4%	65.3%	64.4%	55%	73.8%	55.5%	65.8%	45.1%	–
NC(=S)N/N=C/C(=O)O	62.9%	48.1%	81.9%	102%	75.3%	108%	-32.7% (active)	–	88.7%	84.3%
C(=C\c1nc2ccccc2[nH]1)/c1nc2ccccc2[nH]1	93.3%	89.9%	97.6%	111%	97.1%	98.4%	93.1%	–	94.3%	100%
CN1C[C@@H](c2ccc(Cl)cc2)[C@]2(NC(=S)N(c3ccc(F)c(Cl)c3)C2=O)[C@@]12C(=O)NC1C=CC(Cl)=C[C@H]12 (stereo not given in full)	0.495% (active)	2.67% (active)	60%	52.8%	57%	80.7%	–	48.5%	42%	77.6%
CSc1nc(N)c(CNC(C)c2ccccc2)c(=O)n1C (stereo not given)	103%	109%	97.9%	91.7%	104%	97.5%	101%	110%	100%	99.6%
COc1ccc(N=c2nc3sc4cc(Cl)ccc4n3c(N)c2C#N)cc1	91.2%	101%	59.3%	107%	55.6%	59.4%	80.4%	114%	63.8%	–
NC(N)=N/N=C(/c1ccccc1)c1ccccc1F	3.14% (active)	-36.8% (active)	45.5%	76.4%	36.7%	19.5%	20.7%	–	59.6%	38.5%
Cc1c2c(cn1Cc1ccccc1)CCc1cn[nH]c1-2	51.6%	70.8%	94.6%	–	81.3%	114%	84.5%	100%	–	–
O=C(/C=C/C12c3ccccc3C(c3ccccc31)C1C(=O)NC(=O)C12)c1ccc(Cl)cc1 (stereo not given)	13.3%	-10.1% (active)	16%	-2.53% (active)	–	–	-38.6% (active)	-57.8% (active)	4.42% (active)	11.6%
CC1(C)N=C(N)N=C(N)N1c1ccc(Cl)c(Cl)c1	39.5%	48.2%	28.7%	–	54.5%	39.5%	41.2%	53%	–	–
COc1ccc(-c2nc3ncccn3c2/C=C/C(=O)c2cc(OC)c(OC)c(OC)c2)cc1	-2.39% (active)	-32.2% (active)	9.62% (active)	–	7.94% (active)	-13.5% (active)	17.2%	-24.4% (active)	–	–
CC(=O)c1ccc2c(c1)CCN2	93.4%	94.7%	99.5%	101%	–	99.9%	117%	124%	110%	114%
COc1cc(C(=O)/C=C/c2c(C(F)(F)F)nc3ccccn23)cc(OC)c1OC	-9.2% (active)	-14.6% (active)	3.68% (active)	–	8.45% (active)	-1.92% (active)	9.02% (active)	–	–	–
CCc1cc(Cc2cc(CC)cc(C(C)(C)C)c2O)c(O)c(C(C)(C)C)c1	-13.6% (active)	7.4% (active)	20.4%	–	14.3%	20.6%	36.3%	32.1%	–	–
Cc1ccc(S(=O)(=O)NN/C(N)=N\S(=O)(=O)c2cc(C)c(Cl)cc2SCc2ccccc2)cc1	70.4%	34.1%	109%	89.2%	–	102%	–	121%	97.1%	70.5%

Structure (SMILES)	growth (SR leukemia)	growth (RPMI-8226 leukemia)	growth (OVCAR-8 ovarian)	growth (OVCAR-5 ovarian)	growth (OVCAR-4 ovarian)	growth (SK-OV-3 ovarian)	growth (IGROV1 ovarian)	growth (OVCAR-3 ovarian)	growth (NCI/ADR-RES ovarian)	growth (HS 578T breast)
NC(N)=N/N=C/CO	92%	103%	103%	104%	–	102%	108%	107%	95.5%	112%
Nc1ccc2c(S(=O)(=O)O)ccc(S(=O)(=O)O)c2c1	83.4%	95.7%	91.6%	–	99.9%	95.6%	82.5%	117%	–	–
CN(CCC(=O)/C(=C\c1ccccc1)c1ccc(Cl)cc1)Cc1ccccc1	-1.56% (active)	-11.3% (active)	11.8%	25.2%	–	120%	14.4%	1.15% (active)	24%	28.9%
CN1CCN(c2ccc3nc(/N=C/c4ccc5sc(-c6ccc([N+](=O)[O-])cc6)nc5c4)sc3c2)CC1	91.9%	101%	99.6%	107%	105%	–	114%	112%	104%	114%
C[C@]12CCC(=O)C[C@H]1CC[C@@H]1[C@@H]2CC[C@@]2(C)[C@H]1CC[C@]2(O)C(=O)CO	106%	103%	108%	92.3%	–	105%	103%	115%	107%	99.1%
CCCN1CCN(c2ccc3nc(-c4ccc5nc(-c6cc(OC)c(OC)c(OC)c6)[nH]c5c4)[nH]c3c2)CC1	34.6%	95.3%	75.5%	116%	89.9%	–	101%	76.9%	100%	–
CCCN1CCN(c2ccc3nc(-c4ccc5nc(-c6ccc(OCC)c(OCC)c6)[nH]c5c4)[nH]c3c2)CC1	20.9%	-18.9% (active)	-11% (active)	-15.2% (active)	–	–	–	-63.7% (active)	79.4%	-37.2% (active)
CC(=O)c1cc2c(o1)C(=O)c1ccccc1C2=O	1.01% (active)	-44% (active)	-43.8% (active)	-86.1% (active)	-96.9% (active)	–	-66.9% (active)	-85.5% (active)	-13.2% (active)	–
C[C@@H]1C(=O)N(C[C@H](Cc2ccccc2)N(Cc2ccccc2)Cc2ccccc2)[C@]1(Cc1ccccc1)C(=O)OC(C)(C)C	56.2%	36.8%	66.7%	109%	–	73.1%	77.5%	54.5%	69%	73%
CCCNCC(=O)Nc1ccc(C(=O)OC(C)(C)CC)cc1	90.6%	99.8%	104%	111%	–	105%	99.5%	102%	105%	105%
CC(C)OCCCNCC(=O)Nc1ccc(S(=O)(=O)c2ccc(NC(=O)CNCCCOC(C)C)cc2)cc1	61.6%	92.8%	105%	116%	–	111%	75.9%	105%	112%	87.6%
CCC(C)NCc1ccccc1 (stereo not given)	104%	95.7%	102%	114%	–	101%	109%	104%	98.1%	105%
COc1ccc(-c2cn(-c3cccc(C(=O)/C=C/c4cc(OC)c(OC)c(OC)c4)c3)c(=O)[nH]2)cc1	-12.5% (active)	-45.8% (active)	12.4%	–	25%	31.6%	8.71% (active)	-13.6% (active)	–	–
COc1cc(/C=C/C(=O)c2cccc(-n3cc(-c4ccccc4)[nH]c3=O)c2)cc(OC)c1OC	-15.9% (active)	-39.4% (active)	12.5%	–	-7.54% (active)	4.74% (active)	-23.8% (active)	6.35% (active)	–	–
COc1cc2oc(-c3cccc(C(=O)Nc4ccc(C#N)cc4)c3)cc(=O)c2c(O)c1OC	62.2%	51.3%	29.1%	66.5%	11.7%	–	84.6%	–	51.2%	83.4%
CCn1c(Sc2nnc(Nc3ccccc3)s2)nc2c1c(=O)n(C)c(=O)n2C	103%	122%	103%	77.4%	96.5%	–	91.4%	110%	89.6%	99.3%
